The panel holds about 79,000 compounds, 15% with a hit somewhere; the sample as a whole holds those more often. Values without a mark were called inactive. Active and inactive are the calls of the source. Cut-off read from the data, not from the text of the source: active = growth inhibition above about 70%; inactive = the rest.
Tests used:
[1] = NCI Yeast Anticancer Drug Screen. Data for the rad50 strain (AID 155);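 note: 0% = growth of vehicle-only cultures of the same strain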; conditions: S. cerevisiae rad50 strain growth inhibition; at 50.0 µM; active compounds read high
Method in brief: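 Inhibition values express reduced yeast growth in compound-treated cultures relative to vehicle-treated controls.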

[2] = NCI Yeast Anticancer Drug Screen. Data for the mec2-1 strain (AID 157); conditions: S. cerevisiae mec2-1 strain, at 50.0 µM, active compounds read high
Method in brief: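 Readout is yeast growth inhibition, normalised to vehicle-treated controls, in the mec2-1 strain exposed to compound.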

[3] = NCI Yeast Anticancer Drug Screen. Data for the sgs1 mgt1 strain (AID 161);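 note: 0% = growth of cultures given vehicle only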; conditions: S. cerevisiae sgs1 mgt1 strain, at 50.0 µM, active compounds read high
Method in brief: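 Yeast cells carrying a defined DNA-repair defect were exposed to test compounds. Growth inhibition was measured relative to vehicle-treated controls.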

[4] = NCI Yeast Anticancer Drug Screen. Data for the cln2 rad14 strain (AID 165);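 note: 0% = growth equal to vehicle treated cultures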; conditions: S. cerevisiae cln2 rad14 strain, at 50.0 µM, active compounds read high
Method in brief: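 Relative to vehicle controls, growth inhibition of compound-treated cln2 rad14 yeast was recorded.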

[5] = NCI Yeast Anticancer Drug Screen. Data for the bub3 strain (AID 167); conditions: S. cerevisiae bub3 mutant strain, at 50.0 µM, active compounds read high
Method in brief: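 Steps: expose the mutant yeast strain to compound; grow alongside vehicle-treated cultures; measure growth; express inhibition against the vehicle cultures.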

[6] = NCI Yeast Anticancer Drug Screen. Data for the mlh1 rad18 strain (AID 175); conditions: S. cerevisiae mlh1 rad18 strain growth inhibition; at 50.0 µM; active compounds read high
Method in brief: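 Test agents were incubated with a yeast strain of defined genotype (DNA damage repair defect). Inhibition of growth was derived by comparison with vehicle-exposed cultures.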

SMILES	growth inhibition [1]	growth inhibition [2]	growth inhibition [3]	growth inhibition [4]	growth inhibition [5]	growth inhibition [6]
N#CCCCCCCCCCCC(=O)O	-24.6%	-55.9%	1.95%	1.45%	-59.4%	-10.2%
COc1ccc(C2=Nc3cccc4c3N(CCC4)C2c2ccc(OC)cc2)cc1 (stereo unspecified)	0.45%	2.45%	3%	7.6%	-2.95%	4.8%
CCCOC(=O)C(O)Cc1ccccc1 (stereo unspecified)	-26.9%	18.2%	5.95%	-0.35%	-11.1%	-34.3%
Cc1ccc(Nc2ccc(Nc3ccc(C)cc3)c3c2C(=O)c2ccccc2C3=O)cc1	-1.05%	-16.9%	-4.15%	5%	-8.2%	-4.45%
O=S(=O)(O)SCCNCCCCc1ccccc1	-11.2%	-3%	2.3%	-5.35%	-6.4%	-22.8%
COC(=O)C(=O)C(/C=N/C(=S)NC1CCCCC1)=C(\O)c1ccc(F)cc1	-32.3%	-24.7%	-8.5%	-5.05%	-15.8%	-2.7%
O=C(c1ccc(Cl)cc1)c1nnc(Cl)s1	-4.7%	2.2%	-6.7%	-10.8%	24.8%	2.3%
ClC(Cc1ccccc1)(c1ccccc1)c1ccccc1	-26.6%	13.5%	-0.8%	-26.9%	13.8%	-3.6%
NC(=O)C1CCCC1	-3.3%	2.1%	-5.25%	14.1%	23.4%	-5.05%
C=CCNC(=S)N/C=C(/C#N)C(=O)OC	1.85%	-9.75%	-16.5%	21.6%	-8%	15.7%
CCOC(=O)NC(NC(=O)OCC)c1ccc2c(c1)OCO2	-38.5%	17.4%	17.1%	-11.8%	5.75%	3.8%
N/N=C(\N)N(Cc1ccccc1)c1ccccc1	10.3%	25.7%	2.85%	-11.6%	-2.6%	4.75%
CC/C(=C\c1ccc(Cl)cc1)c1ccncc1	99.2% (active)	99.5% (active)	99.1% (active)	99% (active)	99.2% (active)	99.2% (active)
CC(Cc1ccccc1)NC(=O)c1ccncc1 (stereo unspecified)	2.5%	7.45%	-5.4%	-39.7%	-0.85%	2%
COc1ccc(C2OC3=C(Nc4ccc(Cl)cc4N3)C2=O)cc1 (stereo unspecified)	-1.9%	0.3%	6.65%	9.4%	-9.3%	14.9%
Cc1cccc(N=Nc2ccc(N=Nc3c(O)ccc4ccccc34)cc2C)c1	-3.5%	2.85%	16.4%	0.65%	17.3%	11.2%
COc1ccccc1C1c2cc3c(cc2OC(O)(CO)C1C(=O)O)OCO3 (stereo unspecified) (tested in a mixture with another compound)	-18.4%	-22.7%	-15.3%	-14%	-20.6%	-3.15%
O=C1c2ccccc2C(=O)N1c1cccc([N+](=O)[O-])c1	0.5%	15.9%	16.4%	-44.6%	26.4%	7.05%
COc1ccc(C2(C(OC)OC)NC(=O)N(Cc3ccccc3)C2=O)cc1 (stereo unspecified)	2.7%	-10.6%	-4.5%	-49.4%	-11.8%	-10.3%
CC1(C)OC2C(O1)[C@H]1OC(C(Cl)(Cl)Cl)=N[C@H]1C(I)[C@H]2N1C(=O)c2ccccc2C1=O (stereo partly specified)	0.25%	-45.9%	-5.15%	-52.6%	-5.9%	3.55%
CCC(C(=O)O)(C(C)C)C(C)C	5.8%	30.9%	12.9%	12.4%	-0.05%	8.1%

SMILES	growth inhibition [1]	growth inhibition [2]	growth inhibition [3]	growth inhibition [4]	growth inhibition [5]	growth inhibition [6]
Cc1ccc(S(=O)(=O)NNc2nc(N3CCCCC3)nc(N3CCCCC3)n2)cc1	-1.25%	-2.4%	8.2%	-17.9%	-4.85%	19.6%
CC(=O)[C@H]1CC[C@H]2[C@@H]3CC[C@H]4C[C@@H](OC(c5ccccc5)(c5ccccc5)c5ccccc5)CC[C@]4(C)[C@H]3CC[C@]12C	-3.55%	11.8%	0.95%	-3.95%	-5.5%	-17.6%
COC(=O)/C(=C\SCc1ccccc1)NC(C)=O	0.45%	6.7%	-1.55%	-7.7%	-24.2%	-20.8%
CC(C)(C(=O)Cc1ccccc1)c1ccccc1	-29.5%	-21.4%	-10.2%	31.1%	0.2%	-11.3%
CNc1ncnc2[nH]cc([N+](=O)[O-])c12	6.45%	1.95%	10.1%	9.05%	3.9%	33.6%
O=c1[nH]cnc2nc(-c3cccc([N+](=O)[O-])c3)[nH]c12	-1%	30.9%	12.9%	-13.8%	5.4%	24.9%
Nc1c(OS(=O)(=O)c2ccccc2)cccc1OS(=O)(=O)c1ccccc1	20.8%	-2.45%	18.8%	20.7%	39.7%	37.1%
CSSC(SSC)C(SSC)SSC	-4.7%	4.2%	43.4%	1.4%	36.8%	47.8%
Nc1cccnc1NCC(O)c1ccccc1 (stereo unspecified)	1.9%	-13.7%	-9.45%	-12.6%	-11.6%	10.6%
CCN(C(=O)c1ccc([N+](=O)[O-])cc1)C(c1ccccc1)P(=O)(c1ccccc1)c1ccccc1 (stereo unspecified)	-12.4%	-4.5%	-15.1%	-37%	2.7%	1.45%
COC(=O)OC(C#N)c1cccc([N+](=O)[O-])c1 (stereo unspecified)	15.8%	8.8%	6.2%	-13.7%	-3.9%	9%
N#CCCC1C(=O)CCCC1=O	0.2%	9.2%	-0.85%	-13.6%	6.9%	12.9%
O=S(=O)(N=S(c1ccccc1)c1ccccc1)c1ccccc1	-67%	-66.2%	-63.1%	-20.9%	-59.6%	-51.2%
CC12C=CC(=O)C=C1CCC1C3CC(F)C(O)(C(=O)CO)C3(C)CC(O)C12F (stereo unspecified)	-6.35%	2.25%	3.25%	25.2%	14.8%	3.3%
Fc1ccc(C(Nc2nncs2)Nc2nncs2)c(F)c1	-0.8%	-13.8%	12.6%	-44.1%	-35.8%	9.7%
CC(C)=CCC/C(C)=N\Nc1ccc([N+](=O)[O-])cc1[N+](=O)[O-]	-39.4%	-6.7%	4.75%	-15.6%	2.15%	5.4%
Cc1ccc(-c2c3c(n(C4OC(CO)C(O)C(O)C4O)c(=S)c2C#N)CC(C)(C)CC3=O)cc1 (stereo unspecified)	23.5%	13.7%	-4.45%	-8.95%	9.15%	11.8%
CC(C)CNC(=S)N/N=C/C=C/c1ccc([N+](=O)[O-])cc1	4.2%	10.4%	23.4%	-16.7%	2.7%	23.3%
CCCCCCCCN1CSC(=S)N(c2ccc3[nH]c(=S)sc3c2)C1	48.9%	17.6%	34%	27.9%	5.2%	35.5%
CCOC1OC(C(O)CO)C(O)C1O (stereo unspecified)	-16.9%	-18.8%	5.25%	-39.9%	-18%	-17%
